According to the supplement of paper PMC8183993:
Counter-ions that a name gives are not always drawn. ± gives the standard deviation of the averaged measurements. Whole data set: some 3,200 compounds, median “nuclei count (viability) relative to DMSO” near 99, cut for the lowest 2% near 16. The full list was thinned out, with the lowest values kept by preference.

System: U2OS
Assay: nuclei count (viability) relative to DMSO (% of DMSO); higher = more viable cells
Details: 10 µM; 24 h
Protocol: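 Primary image-based screen in U2OS cells: compounds at 10 uM for 24 h, then a 1 h o-propargyl-puromycin (OPP) pulse, click labelling, and high-throughput microscopy. Mean cytoplasmic OPP intensity and nuclei count were normalised to DMSO wells within each plate (DMSO = 100) and averaged over triplicate plates.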

Row | Structure (SMILES) | nuclei count
1 | O=C1CC[C@@]2(O)[C@H]3Cc4ccc(O)c5c4[C@@]2(CCN3CC2CC2)[C@H]1O5 [Naltrexone hydrochloride dihydrate] | 105
2 | O=C1/C(=C/c2ccccc2)C[C@@]2(O)[C@H]3Cc4ccc(O)c5c4[C@@]2(CCN3CC2CC2)[C@H]1O5 [BNTX maleate] | 3.38
3 | Oc1ccc2c3c1O[C@H]1c4[nH]c5c(c4C[C@@]4(O)[C@@H](C2)N(CC2CC2)CC[C@]314)C[C@@]1(O)[C@H]2Cc3ccc(O)c4c3[C@@]1(CCN2CC1CC1)[C@H]5O4 [nor-Binaltorphimine dihydrochloride] | 99.1
4 | CCN(CC)CCO[C@H]1CC[C@@]2(C)C(=CC[C@@H]3[C@@H]2CC[C@]2(C)C(=O)CC[C@@H]32)C1 | 97
5 | CC(=O)O[C@H]1CC[C@@]2(C)C(=CC[C@@H]3[C@@H]2CC[C@]2(C)C(=O)CC[C@@H]32)C1 [Dehydroisoandosterone 3-acetate] | 96.3
6 | C[C@@H]1CC[C@@]2(OC1)O[C@H]1C[C@H]3[C@@H]4CC=C5C[C@@H](O[C@@H]6O[C@H](CO)[C@@H](O[C@@H]7O[C@@H](C)[C@H](O)[C@@H](O)[C@H]7O)[C@H](O)[C@H]6O[C@@H]6O[C@@H](C)[C@H](O)[C@@H](O)[C@H]6O)CC[C@]5(C)[C@H]4CC[C@]3(C)[C@H]1[C@@H]2C [Dioscin (Collettiside III)] | 9.01
7 | CO[C@@H]1[C@H](OC(=O)NC(=O)CCl)CC[C@]2(CO2)[C@H]1[C@@]1(C)O[C@@H]1CC=C(C)C | 92.6
8 | Cc1onc(O)c1C[C@H](N)C(=O)O | 102
9 | CCC(=O)CCCCC[C@@H]1NC(=O)[C@H]2CCCCN2C(=O)[C@H]([C@@H](C)CC)NC(=O)[C@H](Cc2cn(OC)c3ccccc23)NC1=O [Apicidin] | 54.1 ± 37
10 | CN(C(=O)Cc1ccccc1)C(CN1CCCC1)c1ccccc1 (stereo unspecified) [N-MPPP Hydrochloride] | 87.9
11 | CN[C@@H]1C[C@H]2O[C@@](C)([C@@H]1OC)n1c3ccccc3c3c4c(c5c6ccccc6n2c5c31)C(=O)NC4 [Staurosporine] | 10.1
12 | O=C1NC(=O)c2c1c1c3ccccc3n3c1c1c2c2ccccc2n1[C@H]1CC[C@@H]3O1 | 60.9
13 | O=C1CN=C(c2cccc(Br)c2)c2oc3ccccc3c2N1 | 78.5
14 | Clc1ccccc1C(c1ccccc1)(c1ccccc1)n1cccn1 | 102
15 | CC(C)(c1ccc(OCC2CO2)cc1)c1ccc(OCC2CO2)cc1 (stereo unspecified) | 86.6 ± 6.1
16 | CCN1C[C@]2(COC(=O)c3ccccc3N3C(=O)C[C@H](C)C3=O)CC[C@H](OC)[C@@]34[C@@H]5C[C@H]6[C@H](OC)[C@@H]5[C@](O)(C[C@@H]6OC)[C@](O)([C@@H](OC)[C@H]23)[C@@H]14 [Methyllycaconitine citrate] | 109
17 | CC(=O)N1CC[N+](C)(C)CC1 [4-Acetyl-1,1-dimethylpiperazinium iodide] | 103
18 | COc1cc([C@@H]2c3cc4c(cc3[C@H](O)[C@H]3COC(=O)[C@H]23)OCO4)cc(OC)c1OC [Podophyllotoxin] | 15.6

Row | Structure (SMILES) | nuclei count
19 | CC(C(=O)OC1CC2CCC(C1)N2C)c1ccc(Br)cc1 (stereo unspecified) [PG-9 maleate] | 98.8
20 | O=C1Nc2cc(Cl)c(Cl)cc2N2CCNCC12 (stereo unspecified) | 95.9
21 | CC12NC(Cc3ccccc31)c1ccccc12 (single isomer, unassigned; (+)) [(+)-MK 801 maleate] | 94.2
22 | O=C(CCCN1CCC2(CC1)C(=O)N(Cc1cccc(F)c1)CN2c1ccccc1)c1ccc(F)cc1 [3'-Fluorobenzylspiperone maleate] | 29.4
23 | COc1ccc(C[C@H]2NC[C@H](O)[C@H]2OC(C)=O)cc1 [Anisomycin] | 12.5 ± 8.3
24 | CC(C)n1cnc2c(C(=O)N[C@H]3CN4CCC3CC4)cc(Cl)cc21 | 96.2
25 | CCCCC/C=C\C/C=C\C/C=C\C/C=C\CCCC(=O)Nc1ccc(O)cc1 | 97
26 | COc1cc2c(cc1O)C(CCc1ccc(Cl)cc1)N(C)CC2 (stereo unspecified) | 104
27 | CC1(C)CCCC(C)(C)N1[O] | 91.7
28 | CC(C)(Cc1c[nH]c2ccc(Cl)cc12)NCCOc1ccccc1OCC1CC1 | 11.3
29 | N#CC(C#N)=Cc1ccc(O)cc1 [Tyrphostin 8] | 102
30 | COc1ccc(C(=O)c2c(C)n(CCN3CCOCC3)c3cc(I)ccc23)cc1 | 80
31 | C[CH2][Hg][S]c1ccccc1C(=O)[O-].[Na+] [Thimerosal] | 5.97
32 | CC(=O)C1=C(O)[C@@H]2[C@H]3c4c[nH]c5cccc(c45)C[C@H]3C(C)(C)N2C1=O [Cyclopiazonic acid] | 75.5
33 | CC(=O)C1=C(O)[C@@H]2[C@H]3c4c[nH]c5cccc(c45)C[C@H]3C(C)(C)N2C1=O [Cyclopiazonic Acid] | 90.3
34 | CC(C)(O)[C@H]1O[C@H]2CC[C@@]3(C)[C@@](O)(CC[C@H]4Cc5c([nH]c6ccccc56)[C@@]43C)C2=CC1=O [Paxilline] | 91.2 ± 11
35 | CN1C(=O)[C@]23CC4=CC=C[C@H](O)[C@H]4N2C(=O)[C@@]1(CO)SS3 [Gliotoxin] | 36
36 | Cc1ccc(C[N+](C)(C)C)o1 [5-Methylfurmethiodide] | 91.6
